In the library only some 3.5% were active in any assay of this set; here they are far more common.
CHRM1 PAM: human M1 muscarinic receptor positive allosteric modulators, primary screen, CHO-K1 cells, Fluo-8 calcium fluorescence, 1536-well | Muscarinic acetylcholine receptor M1 (Homo sapiens), P11229 | CHO-K1 hM1, ACh EC20; 0% = ACh EC20, 100% = maximal ACh | activation, % at 3 µM | 0.088% of 360,000 active | AID 588819, 2011; in the data active = activation above about 19%, passing the limit was not always enough
SKN-1 inh: suppressors of acrylamide-induced Pgst-4::GFP reporter in worms, primary screen, SKN-1 inhibitor project, whole organism, uHTS, GFP/RFP fluorescence ratio, strain VP596. inhibition, % at 21.8 µM. 0.49% of 360,000 active. C. elegans VP596 Pgst-4::GFP/RFP ratio, 24 h. AID 624304, 2012;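 active = interference check ratio from 0.5 to 1.5 plus GFP to RFP signal ratio inhibition reaching or exceeding a fixed threshold, cut at about 30% in these data, passing the limit was not always enough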
M1 ag: human M1 muscarinic receptor agonists, primary screen, Fluo-8 calcium fluorescence, CHO-K1 cells, HTS; Muscarinic acetylcholine receptor M1 (Homo sapiens), P11229; activation, % at 3 µM; 0.33% of 360,000 active; CHO-K1 hM1, agonist mode; 0% DMSO, 100% acetylcholine EC100;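 active = activation above the run's mean compound activation plus 3 SD, cut at about 16% in these data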;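 note: peak over basal fluorescence ratio within a 140 s kinetic read after compound addition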
Myeloid diff 2: induction of myeloid progenitor differentiation, primary screen, cell-based, flow cytometry, MLPCN library | ER-HoxA9 myeloid progenitors, lysozyme-GFP differentiation | calls only at 10 µM | 1% of 360,000 active | AID 624256, 2012;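 active = normalized GFP-positive differentiation at or above the plate's own cutoff, the solvent-only control mean plus 3 SD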;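 note: cells exposed to compound for four days before flow analysis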
ATG4B inhibitor: ATG4B protease inhibitors, primary screen, biochemical, fluorescence, uHTS; ATG4B cleavage of LC3-PLA2, NBD-HPC fluorescence, 1 h; Cysteine protease ATG4B (Homo sapiens), Q9Y4P1; AID 504462, 2011; 0.51% of 340,000 active; inhibition, % at 8.33 µM; in the data active = inhibition above about 40%
Target sequence (Q9Y4P1 whole entry, looked up): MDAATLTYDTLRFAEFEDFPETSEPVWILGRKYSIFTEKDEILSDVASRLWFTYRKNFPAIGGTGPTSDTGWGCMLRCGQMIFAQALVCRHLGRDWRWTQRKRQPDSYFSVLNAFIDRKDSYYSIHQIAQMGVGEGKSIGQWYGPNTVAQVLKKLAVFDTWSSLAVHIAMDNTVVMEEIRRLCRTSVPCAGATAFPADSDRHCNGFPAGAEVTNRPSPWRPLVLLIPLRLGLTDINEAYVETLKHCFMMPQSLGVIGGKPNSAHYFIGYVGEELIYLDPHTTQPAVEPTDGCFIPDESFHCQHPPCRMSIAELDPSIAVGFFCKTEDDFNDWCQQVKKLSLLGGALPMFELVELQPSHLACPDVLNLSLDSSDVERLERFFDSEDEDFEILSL
CHRM1 antagonist: human M1 muscarinic receptor antagonists, primary screen, CHO-K1 cells, Fluo-8 calcium fluorescence, 1536-well | CHO-K1 hM1, ACh EC80 antagonist | inhibition, % at 3 µM | 1.3% of 360,000 active;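 active = percent inhibition above its own plate's cutoff, namely the mean of that plate's compound wells plus 3 SD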;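 note: peak over basal fluorescence ratio during 140 s after agonist addition; 0% = ACh EC80 plus DMSO and 100% = DMSO alone without agonist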
* marks the source's active call; other numbers are inactive results; i = inactive; ? = inconclusive; . = not tested or not shown; + = active, no number.

SMILES	CHRM1 PAM	SKN-1 inh	M1 ag	Myeloid diff 2	ATG4B inhibitor	CHRM1 antagonist
CC(C)CN(C(=O)c1ccc2c(c1)OCCO2)c1c(N)n(Cc2ccccc2)c(=O)[nH]c1=O	-3	-8	0	i	0	17
CS(=O)(=O)N1CCCC(C(=O)Nc2cccc(F)c2)C1 (stereo not given)	32*	-6	2	i	2	-35
O=c1cc(CN2CCN(S(=O)(=O)c3cccc(Cl)c3)CC2)c2ccc(O)cc2o1	-11	-1	1	i	4	26
COc1ccc(S(=O)(=O)N2CCN(CCOc3ccc(Br)cc3)CC2)cc1OC	-3	14	-3	i	5	9
O=C1OC(c2ccccc2)(c2ccccc2)c2ccccc21	-12	5	-7	i	8	3
CC(=O)Nc1nc(C)c(Oc2cccc(C(F)(F)F)c2)c(=O)[nH]1	10	-20	1	i	0	-28
N#C/C(=C/c1ccc(N2CCOCC2)o1)c1ccc(Br)cc1	-6	20	6	+	7	21
Cc1ccc(NC(=O)/C(C#N)=C(\N)C(Cl)(Cl)Cl)nc1	10	69	-4	i	-3	-9
CCOC(=O)CCC(=O)O[C@H]1[C@H](O[C@@H]2[C@@H](C)[C@H](O[C@H]3C[C@@](C)(OC)[C@@H](O)[C@H](C)O3)[C@@H](C)C(=O)O[C@H](CC)[C@@](C)(O)[C@H](O)[C@@H](C)C(=O)[C@H](C)C[C@@]2(C)O)O[C@H](C)C[C@@H]1N(C)C	2	-2	-4	+	3	-34
CCCCC(CC)C(=O)Nc1ncc([N+](=O)[O-])s1 (stereo not given)	-23	0	-3	i	-7	49*
Cc1noc(C)c1COc1cccc(C(=O)N(C)Cc2nc3ccccc3c(=O)[nH]2)c1	-3	8	-2	i	-20	-2
CN1C(=O)S/C(=C/c2cccnc2)C1=O	4	-17	-4	i	2	-8
O=C(CCc1nc(-c2ccc(Cl)cc2)no1)NC1CCCCC1	-2	-26	1	i	0	1
O=C1NC[C@H](c2ccccc2)OC(=O)[C@H](Cc2ccc(F)cc2)C/C=C\C[C@H]1CC(=O)N(CCO)Cc1ccccc1	-21	0	1	?	-14	42*
FC(F)(F)c1nc2ccccc2nc1N/N=C\c1ccccc1	-5	37*	-6	i	13	-12
CCN(CC)CCCNC(=O)c1cc2nc3c(c(C(F)(F)F)n2n1)CCc1ccccc1-3	5	-1	-15	i	-5	-7
CCC(=O)NCCn1c(C)cc2ccccc21	-3	39*	-2	i	-1	3
CCOP(=O)(OCC)C(NC(=O)Nc1cccc(Cl)c1)C(N)=O (stereo not given)	5	14	-3	i	-8	-1
Cc1nnc(SCCn2c(N3CCCC(C)C3)nc3c2c(=O)[nH]c(=O)n3C)s1 (stereo not given)	11	-21	-5	i	-2	0
COc1ccc2c(c1)Sc1ccccc1N2CCN(C)C	-22	7	-4	i	-9	48*
CC[C@H](C)[C@H]1CNC(=S)N1CC1CCN(CCCC2CCCC2)CC1	-26	11	-12	i	.	38*
CCCN(CCC)CCNC(=O)c1cc2c(-c3ccc(Cl)cc3)nn(C)c2s1	-2	11	-10	?	-9	11
Cc1ccc(S(=O)(=O)N(CC(O)CN2CCOCC2)c2cccc([N+](=O)[O-])c2)cc1 (stereo not given)	6	21	-4	i	3	-2
Cc1c(Cl)c([N+](=O)[O-])nn1CCCC(=O)O	8	14	-2	i	-3	-1
COc1ccc(-c2coc3c(C(=O)Nc4cc(OC)c(OC)c(OC)c4)cccc23)c(C)c1	-22	4	-2	.	.	45*
SMILES	CHRM1 PAM	SKN-1 inh	M1 ag	Myeloid diff 2	ATG4B inhibitor	CHRM1 antagonist
CCCCCCCCN1C(=O)[C@H](CC(=O)NCCCOC)C[C@@]2(C(=O)OCC)CCCC=C12	.	10	.	i	.	.
C[C@H]1CN([C@@H](C)CO)C(=O)c2cccc(NC(=O)Nc3ccc(C(F)(F)F)cc3)c2O[C@H]1CN(C)C	27*	-9	6	i	-2	-13
CC1CC1c1ccc(/C=C(\C#N)C(=O)Nc2ccc(Cl)cc2)o1 (stereo not given)	-9	4	-11	i	-7	9
CCN(CC(=O)NCc1ccc(F)cc1)C(=O)CN1CCN(c2ccc(OC)cc2)CC1	3	8	-4	i	2	0
CCN(CC)CCNc1ccc(CO)c2oc3ccccc3c(=O)c12	-2	5	-5	+	.	1
COc1ccc(CNC(=O)Cc2c(C(=O)O)[nH]c3ccccc23)c(OC)c1	15	35	-9	+	-2	-18
O=C1C=C(Nc2ccc(O)cc2)C(=O)c2ccccc21	13	-6	-5	+	10	-22
C[C@H](CO)N1C[C@H](C)[C@@H](CN(C)Cc2ccc(O)cc2)OCc2cnnn2CCCC1=O	0	10	-7	i	.	-8
COc1ccc(-n2nc(C(=O)NCC(=O)NCCCN3CCCCCC3)c3ccccc3c2=O)cc1Cl	-23	-1	0	i	-16	50*
COc1ccc2c(c1)CCN(C(=O)CCl)C2C1C(=O)CCCC1=O (stereo not given)	-18	3	25*	i	-5	13
N#C/C(=C\c1ccc(F)cc1)c1nc(-c2ccco2)cs1	2	60*	-7	i	11	-9
O=C1c2ccccc2OC2(C=Cc3ccccc3O2)N1Cc1ccccc1 (stereo not given)	-2	40*	-4	i	14	10
COc1ccc(OC(=O)c2cccc(S(=O)(=O)N3CC(C)OC(C)C3)c2)cc1 (stereo not given)	0	-16	0	i	-11	5
COc1ccccc1CNC(=O)C1(C)CCN1Cc1ccc(OC(F)(F)F)cc1 (stereo not given)	-7	7	-7	i	.	7
COc1ccc(C(=O)NC(C)c2ccccc2)cc1Br (stereo not given)	10	6	-9	+	-7	-9
CC(C)NCC#CCOc1ccc(Cl)cc1	-6	4	-6	i	0	8

Source: PubChem
